In PubChem BioAssay (NCI):
This is part of a sample that, as a whole, favours compounds with a hit. Of some 83,000 tested, about 20% had one in any assay.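 Note: values are percent growth. 100 is the growth of untreated cells, values between 100 and 0 indicate rising inhibition; between -100 and 0 indicates cell death.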 Values without a mark were called inactive. Calls of active or inactive are those of the source. The calls were made as follows: active = growth percent below 10; inactive = the rest.

Columns and labels:
Assay in all cases: NCI-60 one-dose screen, 48 h (100 = growth as untreated, 0 = no growth, -100 = all killed)
SK-MEL-2 melanoma = details: 10 µM unless noted
EKVX NSCLC = details: 10 µM unless noted
SN12C renal = details: 10 µM unless noted
UO-31 renal = details: 10 µM unless noted
TK-10 renal = details: 10 µM unless noted
ACHN renal = details: 10 µM unless noted
CAKI-1 renal = details: 10 µM
A498 renal = details: 10 µM unless noted
CCRF-CEM leukemia = details: 10 µM unless noted
MOLT-4 leukemia = details: 10 µM unless noted
SR leukemia = details: 10 µM unless noted
OVCAR-8 ovarian = details: 10 µM unless noted
OVCAR-5 ovarian = details: 10 µM unless noted
OVCAR-4 ovarian = details: 10 µM unless noted
SK-OV-3 ovarian = details: 10 µM unless noted
IGROV1 ovarian = details: 10 µM unless noted
OVCAR-3 ovarian = details: 10 µM unless noted
HS 578T breast = details: 10 µM unless noted
NCI/ADR-RES ovarian = details: 10 µM unless noted
RPMI-8226 leukemia = details: 10 µM unless noted

| SMILES | growth (SK-MEL-2 melanoma) | growth (EKVX NSCLC) | growth (SN12C renal) | growth (UO-31 renal) | growth (TK-10 renal) | growth (ACHN renal) | growth (CAKI-1 renal) | growth (A498 renal) | growth (CCRF-CEM leukemia) | growth (MOLT-4 leukemia) | growth (SR leukemia) | growth (OVCAR-8 ovarian) | growth (OVCAR-5 ovarian) | growth (OVCAR-4 ovarian) | growth (SK-OV-3 ovarian) | growth (IGROV1 ovarian) | growth (OVCAR-3 ovarian) | growth (HS 578T breast) | growth (NCI/ADR-RES ovarian) | growth (RPMI-8226 leukemia) |
| --- | --- | --- | --- | --- | --- | --- | --- | --- | --- | --- | --- | --- | --- | --- | --- | --- | --- | --- | --- | --- |
| CCC(=O)Nc1cc(Nc2cc(NC3CC3)n3ncc(C#N)c3n2)ccc1C | 32.6% | 39.1% | 43.4% | 19.7% | 15.5% | 13.8% | 14.7% | -21.5% (active) | 17.1% | 40.1% | 24.5% | 43.4% | 18.4% | 17.1% | 21.6% | 6.78% (active) | 26.2% | -17.4% (active) | 44.2% |  |
| CC(=O)Nc1ccc(NC(=O)Nc2cccc(-c3nc(-c4ccc(NC(=O)c5cccs5)cc4Cl)no3)c2)cc1C(F)(F)F | -61.4% (active) | -35.9% (active) | -64.5% (active) | 14.4% | -32.7% (active) | 3.84% (active) | -73.2% (active) | -87.9% (active) | 6.64% (active) | -0.998% (active) | -7.39% (active) | -15.8% (active) | -37.9% (active) | -94.5% (active) |  | -57.6% (active) |  | -28.3% (active) | 55.5% |  |
| CC1COc2c(N3CCN(C)CC3)c(F)cc3c(=O)c(C(=O)N/N=C/c4cc[nH]c4)cn1c23 (configuration not stated) | 83.5% | 33.3% | 49.3% | 54% | 87.8% | 43.8% | 47.6% | 40.6% | -35.9% (active) | 9.4% (active) |  | 19.4% | 77.8% | 44.6% | 61.6% | 26.6% |  | 67.5% | 94.2% | 45.3% |
| CCOC(=O)Nc1ccc(-c2nc(-c3cccc(O)c3)c(-c3ccnc(Br)c3)[nH]2)cc1 | 34.4% | 44.2% | 44.7% | 31.3% | 41.9% | 36.5% | 27.3% | 49.4% | 22.9% | 2.17% (active) | 9.74% (active) | 10.7% | 85% | 13.6% | 41.2% |  | 14.6% | -2.07% (active) | 63.5% |  |
| Cc1ccc(NC(=O)c2ccc(CN3CCN(C)CC3)c(I)c2)cc1Oc1ccc(-c2[nH]nc3ncnc(N)c23)cc1 | 86.4% | 100% | 90% | 75.8% | 114% | 76.9% | 89.9% | 103% | 3.41% (active) | 11.3% | 4.76% (active) | 91.8% | 95.8% | 96.1% | 109% | 88% | 102% | 66.2% | 44.5% |  |
| CCOC(=O)Nc1cccc(-n2cnc3cc(-c4ccc(O)cc4)ccc32)c1 | 15.8% | 42.7% | 31.2% | 26.4% | 57.1% | 19.9% | 33% | -25.1% (active) | 24.5% | 10.6% |  | 21.8% | 41.1% | 56% | 34% | 32.3% |  | 16% | 7.05% (active) | 20.2% |
| COc1ccc(-c2cc(-c3cccc4ccccc34)n3c(n2)nc2ccccc23)cc1OC | 98.2% | 69.2% | 10.9% | 29.4% | 53.1% | 8.14% (active) | 17.3% | 38% | 3.68% (active) | 7.55% (active) |  | 34.3% | 52.2% | 71.9% | 35.3% | 52.3% |  | 46.3% | 47.4% | -18.4% (active) |
| O=C(Nc1ccc(-c2nc(-c3cccc(O)c3)c(-c3ccnc(Br)c3)[nH]2)cc1)c1ccccc1 | 10.3% | 26.7% | 35% | 1.13% (active) | 49% | 16.5% | 11.3% | -11.4% (active) | 3.66% (active) | -15.8% (active) | -15.2% (active) | 24.3% | 57.7% | 35% | -5.97% (active) | 25.6% |  | -24.1% (active) | 57.6% |  |
| COc1ccc2oc3c4[nH]c5ccccc5c4c4c(c3c2c1)C(=O)N(O)C4=O | 107% | 97.8% | 94.7% | 82.2% | 140% | 97.9% | 80.4% | 75.4% | 91.4% | 116% |  | 102% | 109% | 104% | 98.9% | 94.9% |  | 89.9% | 101% | 91.9% |
| Nc1nc(N)c2c(n1)NC(c1ccccc1)CC(c1ccc(Nc3nc(NCCO)nc(Nc4ccc(Cl)cc4)n3)cc1)=N2 (configuration not stated) | 71.9% | 92.6% | 49.4% | 43.9% | 63.7% | 70.2% | 61% | 71.3% | -11.2% (active) | 1.48% (active) |  | -20% (active) | 111% | 57.2% | 116% | 64.3% |  | 79.9% |  | -56.2% (active) |
| O=S(=O)(Nc1ccc(C2CC2)cc1)c1ccc(-c2cnc(C3CC3)o2)cc1 | 64.8% | 78.4% | 75% | 71.3% | 101% | 87.6% | 27.5% | 60% | 57.9% | 41.3% | 31.1% | 80.2% | 94.2% | 67.1% | 87% | 58.2% | 53.2% | 69% | 47.7% |  |
| O=C(Cn1cc(CN2C(=O)c3ccc([N+](=O)[O-])cc3C2=O)nn1)Nc1ccccc1Br | 114% | 105% | 103% | 88.1% | 104% | 108% | 103% | 101% | 95.1% | 105% |  | 116% | 106% | 113% | 90.5% | 97.5% |  | 110% | 99.3% | 102% |
| Cc1occc1-c1nc2s/c(=C\c3cn(-c4ccccc4)nc3-c3ccccc3)c(=O)n2n1 | 99.9% | 99.4% | 89.3% | 90.5% | 106% | 108% | 89.2% | 92.9% | 90.9% | 107% |  | 101% | 99.5% | 97% | 113% | -96.2% (active) |  | 105% | 97.9% | 99.1% |
| O=C(O)CNS(=O)(=O)c1ccc(Oc2ccc(S(=O)(=O)NCC(=O)O)cc2)cc1 | 104% | 96.9% | 93.5% | 91.4% | 101% | 98.9% | 91.4% | 69.9% | 100% | 95.7% | 96.7% | 97.9% | 101% | 111% |  | 104% | 104% | 95.2% | 102% |  |
| CC(=O)Nc1ccc(NC(=O)Nc2cccc(-c3nc(-c4ccc(NC(=O)c5cccnc5)cc4Cl)no3)c2)cc1C(F)(F)F | -68.5% (active) | -39% (active) | -65% (active) | 52.9% | -31.7% (active) | 34.2% | -68.9% (active) | -64.8% (active) | -14.5% (active) | -30.8% (active) | -25.1% (active) | -9.07% (active) |  | -53.7% (active) | -57.9% (active) | -54% (active) | -63.7% (active) | -22.9% (active) | 69.2% |  |
| COc1cc(C2=NN(C(C)=O)C(c3ccc(N4CCOCC4)cc3)C2)cc(OC)c1OC (configuration not stated) | 97% | 101% | 98.3% | 84% | 108% | 99.6% | 94.7% | 78.7% | 97.3% | 106% | 108% | 101% | 103% | 107% | 97.4% | 98.5% |  | 108% | 99.5% |  |
| COc1ccc(NC(=O)Cn2cc(CN3C(=O)c4ccc([N+](=O)[O-])cc4C3=O)nn2)cc1 | 112% | 105% | 99.7% | 88.1% | 103% | 104% | 87.7% | 88.2% | 109% | 101% |  | 94.2% | 115% | 112% | 93.2% | 107% |  | 106% | 100% | 102% |
